Data from PubChem BioAssay (NCI).
The panel holds about 83,000 compounds, 20% with a hit somewhere; the sample as a whole holds those more often.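 For each line, cells grew in 96-well plates with the test compound present at a single concentration for 48 hours.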 Unmarked numbers belong to inactive results. Calls of active or inactive are those of the source. Rule for the calls: active = growth percent below 10; inactive = the rest.

What follows are molecules tested on T-47D breast (assay: NCI-60 one-dose screen, 48 h (100 = growth as untreated, 0 = no growth, -100 = all killed)). Details: 10 µM unless noted.

Compound | growth
COc1ccc(C2=Nc3c(N)ncnc3NC(c3cccc(Nc4ccnc5cc(C(F)(F)F)ccc45)c3)C2)cc1 (stereo not given) | 62%
Clc1ccc(-c2cn3ccsc3n2)c(Cl)c1Cl | 31.7%
CCSC1=CC(=O)c2ccccc2C1=O | -41.9% (active)
Fc1ccc2c(c1)c(-c1nc(-c3c[nH]c4ncccc34)cs1)cn2CCCN1CCOCC1 | 38.1%
C[Se]C(=O)CC1=C2C=C(F)C=CC2/C(=C\c2ccc(S(C)=O)cc2)C1C (stereo not given) | 48.7%
COc1cc(N2C(=O)[C@H](c3ccccc3)C2c2ccc(SC)cc2)cc(OC)c1OC (stereo not given in full) | 61.9%
Cc1ccc(/C=C2\CN(C(=O)C(Cl)Cl)C/C(=C\c3ccc(C)cc3)C2=O)cc1 | -29% (active)
CCCCCCC(CCCC)COC(=O)c1ccc(Cl)cc1 (stereo not given) | 103%
Cc1ccc2nc(Cl)c(Cn3nnnc3SCc3ccccc3)cc2c1 | 84.6%
O=C(O)c1cn(C2CC2)c2cc(N3CCN(C(=O)N/N=C/c4ccccc4)CC3)c(F)cc2c1=O | 91.4%
CC12CCC(/C(=C/NNc3ccc([N+](=O)[O-])cc3[N+](=O)[O-])C1=O)C2(C)C (stereo not given) | 56.8%
CCOC(=O)Cn1c(=O)c2c3ccccc3n(C)c2n2nnc(-c3ccccc3)c12 | 95.1%
COc1cc(C#Cc2ccc(=O)oc2C#Cc2ccccc2)cc(OC)c1OC | 27.6%
COc1ccc(C/C(C)=C(/c2ccc(OCCN3CCCCCC3)cc2)c2ccc(OC(=O)NCc3ccccc3)cc2)cc1 | 50.8%
Cc1c2cc[nH]c(=O)c2c(C)c2c1[nH]c1ccc(OC(=O)c3ccccc3)cc12 | 10.3%
Clc1nccc2c(-c3csc(-c4c[nH]c5ccccc45)n3)c[nH]c12 | 37%
Cc1cccc(-n2c(C)nc3ccc(N4CCCNC4=O)cc3c2=O)c1 | 103%
Cc1nn(-c2ccccc2)c(N2CCCCC2)c1/C=N/NC(=O)Cn1c(=O)sc2ccccc21 | 60.3%
C#CCOc1cccc(-c2ncc3cc(NC(=O)CCl)ccc3n2)c1 | -26.7% (active)
C=CCOC(=O)C1=C(C)NC(=O)NC1c1c(Cl)n(C)c2ccccc12 (stereo not given) | 92.5%

Compound | growth
Cc1ccc(C(=O)c2ccc(CC(=O)N/N=C/c3ccc(O)cc3O)n2C)cc1 | 50.2%
COc1cc(C(=O)/C=C/c2c(-c3cccs3)nc3ccccn23)cc(OC)c1OC | 18.2%
CC(/C=C1\SC(=S)N(CC(=O)NC(Cc2c[nH]c3ccccc23)C(=O)O)C1=O)=C\c1ccccc1 (stereo not given) | 106%
CC(C)[C@@]12C[C@@H](OC(=O)COC(=O)c3ccccc3)[C@@](C)(O1)[C@@H]1CC[C@@H](C)[C@H]1[C@@H]2OC(=O)/C=C/c1ccccc1 | 60.1%
COc1ccc2c(c1)c(-c1nonc1-c1cn(C)c3ccc(OC)cc13)cn2C | 38.6%
O=C(Cn1nnc2ccccc21)Nc1ccc(-c2nc3ccccc3s2)cc1 | 66.9%
CC(=O)c1c(Nc2ccc(F)c(F)c2F)[nH]c2c(F)cc(F)cc2c1=O | -14.3% (active)
CC/C=C1/C(=O)C=C[C@@H]1C/C=C\CCCC(=O)OC | 62.4%
O=C(CCCCCCN1CC(=O)N2[C@@H](C3CCCCC3)c3[nH]c4ccccc4c3C[C@H]2C1=O)NO | 44.2%
COc1cc(C(=O)c2c(-c3ccccc3)oc3c(OC)cccc23)cc(OC)c1O | 44%
O=C1NC(=C(Cl)Cl)/C(=N/S(=O)(=O)N2CCCCC2)N1 | 41.6%
COc1ccc(C2=CN3CC=CCC3CC2=O)cc1 (stereo not given) | 90.6%
CCN(CC)c1ccc(/C=N/NC(=O)c2ccc(Nc3ccnc(C(F)(F)F)c3)cc2)c(O)c1 | -2.74% (active)
S=c1[nH]c2cc(Cl)ccc2o1 | 92.3%
NC(=S)N/N=C/c1cn(-c2ccccc2)nc1-c1cc2ccccc2oc1=O | 47.8%
COc1ncc2cc1NS(=O)(=O)c1cccc(c1)C(=O)NCC1=CC=C(S1)c1ncnc3c1SC2=C3C | -29% (active)
CN(C)c1ccc(-c2cc(-c3ccc(Nc4nc(Nc5ccc(Cl)cc5)nc(Nc5ccc(Cl)cc5)n4)cc3)nc(N)c2C#N)cc1 | 41.3%
Cc1ccc(N=Nc2c(N)nn(-c3ccccc3)c2N)cc1 | 21.5%
CCN1C(=O)N(CC)C2C1NN=C1SCC(=O)N12 (stereo not given) | 31.9%
COP(=O)(OC)c1nnn(-c2cccc([N+](=O)[O-])c2)c1C | 99.4%
